Among the test systems are NCI-H23 lung; NCI-H226 lung; NCI-H322M lung; HOP-62 NSCLC; NCI-H460 lung; HOP-92 NSCLC; NCI-H522 lung; 786-0 renal; COLO 205 colon; A549/ATCC NSCLC.
What all share (experiment): NCI-60 one-dose screen, 48 h (100 = growth as untreated, 0 = no growth, -100 = all killed)
Holding throughout (details): 10 µM unless noted

The panel holds about 83,000 compounds, 20% with a hit somewhere; the sample as a whole holds those more often.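 How to read the values: 0–100, growth inhibition (40 = 60% inhibited); 0, no net growth; -100 to 0, cell death (-40 = 40% of starting cells died; -100 = all dead).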 Unmarked numbers belong to inactive results. Activity calls are given as the source filed them. How the source made its calls: active means growth percent below 10; inactive means the rest.

As for `Cc1ccc(-c2nc(-c3cn(C)c4ncccc34)cs2)cc1`, the growth with NCI-H23 lung was -7.81% [100 µM] (active); with NCI-H226 lung, -35.3% [100 µM] (active); in the experiment on NCI-H322M lung, -32% [100 µM] (active); with HOP-62 NSCLC, -63.3% [100 µM] (active); with NCI-H460 lung, -48.5% [100 µM] (active); in the experiment with HOP-92 NSCLC it was -47.2% [100 µM] (active). Further, the results for the growth in the experiment with NCI-H522 lung, with 786-0 renal and with COLO 205 colon were 6.25% [100 µM] (active), -52.8% [100 µM] (active) and -60.5% [100 µM] (active), respectively.

In the case of `CS(=O)(=O)Nc1cc(-c2ccc3ncc(C#N)c(Nc4ccc(F)c(Cl)c4)c3c2)cnc1Cl`, the growth with NCI-H23 lung is -11.7% (active); in the experiment on NCI-H226 lung it was -0.649% (active); with NCI-H322M lung, 5.43% (active); with HOP-62 NSCLC it was 1.41% (active); in the experiment with NCI-H460 lung, 6.16% (active); in the experiment on HOP-92 NSCLC, -1.46% (active). Also, the growth is -18.1% (active) in the experiment on NCI-H522 lung, 6.73% (active) in the experiment with 786-0 renal and -53.5% (active) in the experiment on COLO 205 colon.

As for `COc1cc(NC(=O)c2cncnc2Nc2ccc3c(ccn3Cc3ccccn3)c2)cc(OC)c1`, the growth in the experiment with NCI-H23 lung is 68.6%; with NCI-H226 lung, 76.1%; in the experiment on NCI-H322M lung, 76.4%; with HOP-62 NSCLC, 43.9%; with NCI-H460 lung it was 20.5%; in the experiment on HOP-92 NSCLC, 54.2%. In addition, the growth with NCI-H522 lung was 38.9%; with 786-0 renal, 49.4%; in the experiment with COLO 205 colon, 44.9%.

Consider `Cc1ccc(-c2nc(/C=C3/C(=O)Nc4ccc(F)cc43)c3ccccn23)cc1`, for which the growth was 77.1% in the experiment on NCI-H23 lung; 95.2% with NCI-H226 lung; 91.6% in the experiment with NCI-H322M lung; 92.8% with HOP-62 NSCLC; 36% in the experiment on NCI-H460 lung; 82.2% in the experiment with HOP-92 NSCLC. Besides, the growth is 62.7% in the experiment on NCI-H522 lung, 81.8% in the experiment on A549/ATCC NSCLC, 112% in the experiment on 786-0 renal and 81.9% in the experiment on COLO 205 colon.

For `N#C/C(=C\c1cn(Cc2ccccc2)c2ccccc12)C(=O)Nc1ncc(Cc2ccccc2Cl)s1`, the growth in the experiment with NCI-H23 lung is -29.3% (active); with NCI-H226 lung, -33.6% (active); with NCI-H322M lung, 36.1%; in the experiment with HOP-62 NSCLC, 12.5%; in the experiment on NCI-H460 lung, -44.2% (active); in the experiment with HOP-92 NSCLC, -6.07% (active). For the same molecule, the growth is 30.3% in the experiment on NCI-H522 lung, 8.73% (active) in the experiment on A549/ATCC NSCLC, 6.01% (active) with 786-0 renal and -2.97% (active) with COLO 205 colon.

In the case of `O=C(Oc1ccc(CCl)cc1)c1ccccc1`, the growth in the experiment with NCI-H23 lung was -72.6% (active); in the experiment on NCI-H226 lung, -97.8% (active); in the experiment with NCI-H322M lung, -91.4% (active); in the experiment with HOP-62 NSCLC it was -79.2% (active); in the experiment on NCI-H460 lung, -47.5% (active); with HOP-92 NSCLC, -89.7% (active). In addition, the growth is -65.7% (active) with NCI-H522 lung, -92.5% (active) with 786-0 renal and -72.9% (active) in the experiment on COLO 205 colon.

Take `Cc1ccc(-c2nc(N3CCNCC3)c3oc(-c4ccc(C)cc4)nc3n2)cc1`: the growth in the experiment on NCI-H23 lung is 75.6%; in the experiment with NCI-H226 lung, 97.6%; in the experiment with NCI-H322M lung, 47.9%; in the experiment with HOP-62 NSCLC, 76.1%; in the experiment on NCI-H460 lung, -68.3% (active); in the experiment on HOP-92 NSCLC it was 88.9%. For the same molecule, the growth was 76.1% in the experiment with NCI-H522 lung, -83.3% (active) in the experiment on A549/ATCC NSCLC, -92.2% (active) with 786-0 renal and -81.2% (active) in the experiment on COLO 205 colon.

Consider `Cc1ccc(S(=O)(=O)c2nc(-c3ccccc3)oc2Sc2nc3ccccc3s2)cc1`, for which the growth was 20.9% in the experiment with NCI-H23 lung; 48.6% in the experiment on NCI-H226 lung; 94% in the experiment with NCI-H322M lung; 97.1% in the experiment on HOP-62 NSCLC; 68.1% with NCI-H460 lung; 73.9% in the experiment with HOP-92 NSCLC. Further, the growth with NCI-H522 lung is 54.1%; in the experiment with A549/ATCC NSCLC, 101%; in the experiment with 786-0 renal, 35.3%; with COLO 205 colon, 102%.

With `CNCc1cccc2c1OCCOCCOCCNS(=O)(=O)c1ccc(cc1)-c1cnc(N)c(n1)C(=O)N2`, the growth in the experiment on NCI-H23 lung is 36.7%; with NCI-H226 lung, 24.5%; in the experiment with NCI-H322M lung, 46.2%; in the experiment on HOP-62 NSCLC, 26.4%; in the experiment on NCI-H460 lung it was 9.41% (active); in the experiment on HOP-92 NSCLC, 61.7%. Further, the growth is 9.67% (active) in the experiment on NCI-H522 lung, 46.3% in the experiment on A549/ATCC NSCLC, 30.8% in the experiment on 786-0 renal and -18.7% (active) with COLO 205 colon.

With `O=C(NNc1cnccn1)c1nc2cc(F)ccc2n2cccc12`, the growth with NCI-H23 lung is 25.4%; in the experiment with NCI-H226 lung it was 14.1%; in the experiment with NCI-H322M lung, 18%; with HOP-62 NSCLC, 15%; with NCI-H460 lung it was 2.78% (active); in the experiment on HOP-92 NSCLC, 34.9%. Besides, the values for the growth in the experiment on NCI-H522 lung, in the experiment with 786-0 renal and in the experiment with COLO 205 colon were -2.38% (active), 28.6% and 7.25% (active), respectively.

For `COc1ccc2c(c1)CCc1[nH]nc(-c3cc(OC)c(OC)c(OC)c3)c1-2`, the growth in the experiment on NCI-H23 lung is 12.7%; with NCI-H226 lung, 41%; with NCI-H322M lung, 47%; in the experiment on HOP-62 NSCLC it was 12.9%; in the experiment with NCI-H460 lung, 3.92% (active); in the experiment with HOP-92 NSCLC, 32.8%. Moreover, the growth in the experiment with A549/ATCC NSCLC was 5.04% (active); in the experiment with 786-0 renal, 3.88% (active); with COLO 205 colon it was -64.6% (active).

On to `Cc1ccc(C)c2c(C)c(C(=O)Nc3cccc(-n4cccn4)c3)oc12`, for which the growth with NCI-H23 lung was 73.1% [50 µM]; in the experiment on NCI-H226 lung it was 62.1% [50 µM]; with NCI-H322M lung, 86.5% [50 µM]; with HOP-62 NSCLC it was 99.4% [50 µM]; in the experiment with NCI-H460 lung, 56.4% [50 µM]; with HOP-92 NSCLC it was 90.8% [50 µM]. Besides, the growth is 58.4% [50 µM] in the experiment on A549/ATCC NSCLC, 82.2% [50 µM] in the experiment with 786-0 renal and 62.8% [50 µM] in the experiment on COLO 205 colon.

Consider `CCN1C(=O)N(CC)C2C1NN=c1s/c(=C\c3ccc(C(F)(F)F)cc3)c(=O)n12` (stereo unspecified), for which the growth in the experiment on NCI-H23 lung is 26.7%; in the experiment on NCI-H226 lung it was 60.8%; in the experiment on NCI-H322M lung it was 45.2%; in the experiment on HOP-62 NSCLC, 39.1%; in the experiment on NCI-H460 lung, 2.84% (active); in the experiment with HOP-92 NSCLC, 34.8%. Moreover, the growth is 5.31% (active) in the experiment with A549/ATCC NSCLC, 24.9% in the experiment on 786-0 renal and -6.59% (active) in the experiment on COLO 205 colon.

Turning to `O=C1C(Nc2ccccn2)=C(I)C(=O)c2ncccc21`, the growth with NCI-H23 lung was -35.1% (active); with NCI-H226 lung, 33%; with NCI-H322M lung it was -31.2% (active); in the experiment with HOP-62 NSCLC, -72.5% (active); in the experiment with NCI-H460 lung, -61.4% (active); in the experiment on HOP-92 NSCLC, -2.25% (active). Moreover, the growth in the experiment with A549/ATCC NSCLC is -48.8% (active); in the experiment on 786-0 renal, -22.9% (active); in the experiment on COLO 205 colon, 49.2%.

The values are drawn from PubChem BioAssay (NCI).
